Laboratory results as given in PubChem BioAssay AID1851 (National Center for Advancing Translational Sciences (NCATS), 2009).
Where “and” joins values, the source holds several entries; their conditions need not be identical. Identical values can stand only once. Hit rate of the full screen: of about 16,000 compounds, about 4,000 (25%) were called active. Roughly 26% stayed inconclusive and do not appear here. These entries were drawn from the full list. A number with no mark means an inactive call. Calls come from the whole dose curve; as a rule, active = well fitted curve in the direction sought with a large enough effect; inconclusive = small, poorly fitted or top-dose-only effect, or effect the other way; inactive = no such curve, though single readings can be large or run the other way. Square brackets hold non-standard residues; d marks the D form. Peptide text beside a SMILES is read from it.

Molecular target: Cytochrome P450 2C9 (Homo sapiens) (UniProt P11712)
Experiment: Cytochrome panel assay with activity outcomes
Settings: recombinant CYP, pro-luciferin dealkylation, luminescence, p450-cyp2c9; series mostly up to 57.1 µM
% is set by controls: 0 for no effect and ±100 for the full control effect.

Sequence of Cytochrome P450 2C9 (Homo sapiens) (P11712 whole entry, looked up): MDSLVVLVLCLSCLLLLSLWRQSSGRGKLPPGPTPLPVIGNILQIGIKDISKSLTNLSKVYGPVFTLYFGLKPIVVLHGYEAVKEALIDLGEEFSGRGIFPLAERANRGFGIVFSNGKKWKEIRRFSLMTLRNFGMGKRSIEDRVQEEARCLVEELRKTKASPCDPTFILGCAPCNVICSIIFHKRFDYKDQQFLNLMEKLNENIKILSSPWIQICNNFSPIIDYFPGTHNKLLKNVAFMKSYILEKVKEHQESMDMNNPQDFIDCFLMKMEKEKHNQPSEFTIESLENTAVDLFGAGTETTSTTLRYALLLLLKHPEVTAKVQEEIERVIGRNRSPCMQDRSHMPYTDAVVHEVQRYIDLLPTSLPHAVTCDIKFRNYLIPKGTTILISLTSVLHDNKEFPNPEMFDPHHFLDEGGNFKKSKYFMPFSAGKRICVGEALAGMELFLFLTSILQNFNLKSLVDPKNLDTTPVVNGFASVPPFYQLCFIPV

| SMILES | activity, negative = inhibition | AC50 |
| --- | --- | --- |
| CN(C)c1ccc(NC(=O)CSc2nc(N)c(C(=O)Nc3ccc(N(C)C)cc3)s2)cc1 | – | 2.82 µM (active) |
| COc1ccc(C2CC(=O)CC(=O)C2n2cncn2)cc1 (centres undefined) | – | inactive |
| COc1cccc(-c2cc(C(F)(F)F)nc(N3CCOCC3)n2)c1 | – | 15.8 µM (active) |
| CO[C@@H]1COC(=O)[C@@H](C)NC(=O)C/C=C\[C@@H](C)[C@H](NS(=O)(=O)c2ccc(C)cc2)COC(=O)[C@H](C)NC(=O)C/C=C\[C@H]1C | 9.56% [at 11.4 µM] | – |
| CCCOc1ccc(C(=O)NNC(=S)NC(=O)CC)cc1 | – | inactive |
| COC(=O)[C@@]1(Cc2ccc(F)cc2)[C@H]2c3cc(C(=O)N4CCCC4)n(Cc4ccccn4)c3C[C@H]2CN1C(=O)c1ccccc1 | – | 2 µM (active) |
| COCCn1c(=O)cnc2cnc(Oc3ccccc3)nc21 | – | inactive |
| Cc1ccc(S(=O)(=O)/N=C(/Nc2c(C)n(C)n(-c3ccccc3)c2=O)c2ccc(Cl)cc2)cc1 | – | 11.2 µM (active) |
| Cc1nn(S(=O)(=O)c2cccs2)c(C)c1Sc1ccc([N+](=O)[O-])cc1 | – | 4.47 µM (active) |
| O=c1c(-c2cccc(Cl)c2)nc2cncnc2n1Cc1ccccc1Cl | – | 3.98 µM (active) |
| O=C(OCc1nnc(-c2ccccc2)o1)c1ccc2c(c1)OCCO2 | – | 7.94 µM (active) |
| CCOC(=O)c1[nH]c2cc3c(cc2c1NC(=O)CN1CCC2(CC1)OCCO2)OCO3 | – | inactive |
| C[C@@H](CCC(=O)O)C(=O)O | 3.2% [at 11.4 µM] | – |
| Fc1ccc(Nc2ncncc2-c2ccccc2C(F)(F)F)cc1 | -4.04% [at 2.29 µM] | – |
| C[C@@H]1C[C@H]2[C@H]3C[C@@H](F)C4=CC(=O)C=C[C@]4(C)[C@@]3(Cl)[C@@H](O)C[C@@]2(C)[C@@H]1C(=O)COC(=O)C(C)(C)C | – | inactive |
| COc1ccc2c(=O)c(-c3ccccc3C)c(C)oc2c1 | – | 17.8 µM (active) |
| COc1ccc(O[C@H]2C=C[C@@H](c3ccccc3)O[C@H]2COC(=O)CC/C(C)=N/OCC[C@@H]2C=C[C@H](OC(C)=O)[C@H](COC(C)=O)O2)cc1 | – | 3.98 µM (active) |
| Cn1c(=O)c(-c2ccccc2)nc2cncnc21 | – | inactive |
| CCSc1nnc(NC(=O)CSc2nc3c(cc2C#N)CCCC3)s1 | – | 2.51 µM (active) |
| O=C(NC1CCCCC1)C(c1cccs1)N(Cc1cccs1)C(=O)c1ccco1 (centres undefined) | – | 8.91 µM (active) |
| CCOc1ccc(NC(=S)N(Cc2ccc(N(C)C)cc2)Cc2ccco2)cc1 | – | 1 µM (active) |

| SMILES | activity, negative = inhibition | AC50 |
| --- | --- | --- |
| Cc1ccc(S(=O)(=O)NCc2ccccc2)cc1 | – | inactive |
| Cc1cc(C)c(C#N)c(Oc2ccccc2)n1 | – | inactive |
| COC(=O)[C@@H]1CC[C@H](C)[C@@H](c2ccc(C)cc2)N1C(=O)c1ccc(/C=N\OC[C@@H](O)COCc2ccco2)cc1 | – | 3.98 µM (active) |
| COc1ccccc1N1CCN(CCN(C(=O)C2CCCCC2)c2ccccn2)CC1 | – | inactive |
| O=C(Oc1ccccc1)N1CCC2(CC1)CCN(c1ncccn1)CC2 | – | 15.8 µM (active) |
| COC(=O)[C@@H]1O[C@@H](SCCN)[C@@H](O)[C@H](O)[C@H]1O | 15% [at 11.4 µM] | – |
| CC(C)CC(C(=O)OCC(=O)Nc1ncc(Cl)cc1Cl)N1C(=O)c2ccccc2C1=O (centres undefined) | – | 7.08 µM (active) |
| CN1CCN(c2ncc3nc(CCc4ccccc4)c(=O)n(Cc4cccs4)c3n2)CC1 | – | 25.1 µM (active) |
| CN1CCN(CCCN2c3ccccc3Sc3ccc(S(=O)(=O)N(C)C)cc32)CC1 | 1.24% [at 25.6 µM] | – |
| COc1ccccc1-c1cc(NCc2cnc(C)cn2)ncn1 | 9.42% [at 2.29 µM] | – |
| CO[C@H]1COC(=O)C/C=C\[C@H](C)[C@@H](NS(=O)(=O)c2ccc(C)cc2)COC(=O)C/C=C\[C@@H]1C | -17.2% [at 11.4 µM] and -4.44% [at 11.4 µM] | – |
| O=C(O)C[C@@H]1CCCc2ccccc2[C@H]1O | – | inactive |
| O=C(CSc1ncccn1)Nc1ccc(S(=O)(=O)N2CCCCC2)cc1 | – | 7.94 µM (active) |
| O=C(Nc1cccc2[nH]ncc12)c1ccc(F)cc1 | – | inactive |
| CC(C)C(NC(=O)C1CCCCC1)C(=O)NC1CCN(Cc2ccccc2)CC1 (centres undefined) | – | inactive |
| CCc1nnc(NC(=O)C2Cc3ccccc3CN2S(=O)(=O)c2ccc(C)cc2)s1 (centres undefined) | – | 3.98 µM (active) |
| CC12CCC(C(=O)O)(C/C1=N\O)C2(C)C (centres undefined) | – | inactive |
| CS(=O)(=O)c1nc(-c2ccccc2)cc(-c2ccccc2)c1C#N | – | 0.282 µM (active) |
| CC(=O)OCC(=O)[C@@]1(OC(C)=O)[C@H](C)C[C@H]2[C@@H]3C[C@H](F)C4=CC(=O)C=C[C@@]4(C)[C@]3(F)[C@H](O)C[C@@]21C | – | inactive |
| O=P(O)(CCP(=O)(O)c1ccccc1)c1ccccc1 | 2.87% [at 11.4 µM] | – |
| CCCNc1c(F)c(F)c2c(C)c3ccccc3nc2c1F | – | 15.8 µM (active) |

| SMILES | activity, negative = inhibition | AC50 |
| --- | --- | --- |
| Cc1ccc2c(c1)N[C@H](c1ccc(C(=O)O)cc1)c1cccn1-2 | -25.1% [at 11.4 µM] | – |
| CSCC[C@H](C=O)NC(=O)[C@H](CC(C)C)NC(=O)[C@H](CC(C)C)NC(C)=O (Ac-Leu-Leu-[dM]-aldehyde) | – | inactive |
| COc1ccc(Nc2ncc(C(=O)N3CCN(c4ccc(F)cc4)CC3)c3ccccc23)cc1 | – | 2.24 µM (active) |
| CCN(c1nc(N)c(C(=O)N=C(N)N)nc1Cl)C(C)C | – | inactive |
| CCCCN(C)S(=O)(=O)c1ccc(C(=O)Nc2nnc(CSC)o2)cc1 | – | 0.794 µM (active) |
| CCN(CC)CC[n+]1ccc2c(C)c3[nH]c4ccccc4c3c(C)c2c1 | 3.85% [at 11.4 µM] | – |
| COc1ccc(CNc2ncnc3ccc(-c4cccnc4)cc23)c(OC)c1 | -24.5% [at 2.29 µM] | – |
| Cn1c(-c2ccc3c(c2)OCO3)cc(=O)c2ccccc21 | – | inactive |
| CN(C)c1ccc(-c2cc(N(C)Cc3ccco3)ncn2)cc1 | -6.39% [at 2.29 µM] | – |
| Cc1[nH]c2c(C)cccc2c1CCNC(=O)c1ccc2c(c1[N+](=O)[O-])C(=O)c1ccccc1C2=O | – | 1.12 µM (active) |
| Cc1noc(C)c1C(=O)N1CCC[C@@]2(CCN(Cc3nccs3)C2)C1 | – | inactive |
| Cc1ccc(-c2ccc(/C=N\NC(=O)c3cc4c(ccc5ccccc54)o3)o2)cc1[N+](=O)[O-] | – | inactive |
| COc1cc(NC(=O)c2ccc(COCC(F)(F)F)cc2)cc(OC)c1OC | – | inactive |
| Cc1ccc(=O)n(-c2ccccc2)c1 | – | inactive |
| O=C1NCCN1Cc1ccccc1F | – | 12.6 µM (active) |
| O=C(O)c1ccccc1N/N=C\c1ccnc2ccccc12 | – | inactive |
| CCCN(CCc1ccccc1)[C@H]1CCc2c(O)cccc2C1 | – | inactive |
| Cc1cnc(CNc2ncnc3ccc(-c4ccc(N(C)C)cc4)cc23)cn1 | -3.84% [at 2.29 µM] | – |
| Cc1ccccc1-c1cncnc1Nc1ccc(F)cc1 | -14.2% [at 2.29 µM] | – |
| Cc1nc(Sc2ccccc2)c(C#N)cc1-c1ccccc1 | – | 5.01 µM (active) |
| COc1cc(OC)c2c(c1Cl)O[C@@]1(C2=O)[C@H](C)CC(=O)C[C@@H]1OC | – | inactive |

| SMILES | activity, negative = inhibition | AC50 |
| --- | --- | --- |
| CC(C)=CCC/C(C)=C/CO/N=C1/[C@H]2O[C@@H]2[C@@H](O)[C@H]2[C@H]1CCn1c(=O)n(-c3ccccc3)c(=O)n12 | 6.87% [at 11.4 µM] | – |
| Nc1ccc2[nH]cc(CCC(=O)O)c2c1 | -7.47% [at 11.4 µM] | – |
| C/C(=N\NC(=O)c1ccccc1C)c1ccc(NC(=O)c2cccs2)cc1 | – | 14.1 µM (active) |
| O=C(CCN1C(=O)c2ccccc2C1=O)NC(=S)Nc1cccc(Cl)c1 | – | 10 µM (active) |
| COc1ccc(NC(=O)N2CCCC3(CCN(S(=O)(=O)c4ccccc4)CC3)C2)cc1 | – | 20 µM (active) |
| O=C(c1cccc(F)c1)N1CCC2(CC1)CN(c1ccncc1)C2 | – | 5.01 µM (active) |
| C[C@@]12CC(=O)[C@@H]3[C@@H](CCC4=CC(=O)CC[C@]43C)[C@@H]1CC=C2CC(=O)O | 4.34% [at 11.4 µM] | – |
| COc1ccc2nc(NCN3C(=O)c4ccccc4C3=O)sc2c1 | -14.8% [at 11.4 µM] | – |
| O=C1[C@H]2[C@H]3[C@H](O)[C@H](O)C/C(=N/OCc4ccccc4)[C@H]3CC[C@@H]2C(=O)N1C[C@@H]1CCCO1 | -4.81% [at 11.4 µM] | – |
| S=C(Nc1cccc(Cl)c1)NC1CCCCC1 | – | inactive |
| Oc1c(CN2CCCCC2)cc(Br)c2cccnc12 | – | inactive |
| CC1(C)S[C@@H]2[C@H](NC(=O)[C@H](C(=O)O)c3ccsc3)C(=O)N2[C@H]1C(=O)O | 27.8% [at 25.6 µM] | – |
| COC(=O)c1c(NC(=O)C(C)(C)C)sc2c1C(C(=O)OC)CC2 (centres undefined) | – | 20 µM (active) |
| COc1cc(OC)cc(C(=O)NCC(=O)OC2CCOC2=O)c1 (centres undefined) | – | inactive |
| Cn1c(=O)c2c(nc(N3CCN(c4ccccn4)CC3)n2Cc2ccc(Cl)cc2Cl)n(C)c1=O | – | inactive |
| CCCCCn1c(CN2CCCCC2C)nc2c1c(=O)n(C)c(=O)n2C (centres undefined) | – | 15.8 µM (active) |
| Cc1ccc(C(=O)Nc2ccc(Cc3ccncc3)cc2)cc1[N+](=O)[O-] | – | 0.631 µM (active) |
| CCCn1nc(Oc2nc(NCC)nc(NC(C)C)n2)ccc1=O | – | inactive |
| COc1ccc(CNC(=O)C(c2ccc(C)cc2)N(Cc2cccs2)C(=O)c2ccc3c(c2)OCCO3)cc1 (centres undefined) | – | 7.08 µM (active) |
| Cc1cc2cc(C)c3nnc(SCC(=O)NCc4ccc5c(c4)OCO5)n3c2cc1C | – | inactive |
| COCCCNC(=O)c1ccc2c(=O)n(CC3CCCO3)c(=S)[nH]c2c1 (centres undefined) | – | inactive |
